Screens (PubChem)
Sm TGR inh = S. mansoni TGR enzyme inhibition; purified TGR, DTNB reduction, TNB absorbance 405 nm; Potency, µM (top dose mostly 114 µM), usual class: inhibitors; hit rate 3% among 360,000; further: nearly all actives have a fitted effect of over 60% in size
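TGR 20 nM + NADPH 100 uM (dispensed conc.), cpd preinc 15 min RT; start with NADPH (500 uM addition) then DTNB (15 mM addition). Kinetic TNB absorbance, 405 nm filter. Four-parameter Hill fit across titration.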
AmpC no deterg = AmpC beta-lactamase inhibition without detergent; P00811; AmpC nitrocefin hydrolysis, absorbance 480 nm, 0.0001% Triton; Potency, µM (titrated, usually from 57.1 µM), actives largely listed as inhibitors; hit rate 0.52% among 330,000; further: nearly all actives have a fitted effect of over 20% in size
Target sequence (P00811 whole entry, looked up): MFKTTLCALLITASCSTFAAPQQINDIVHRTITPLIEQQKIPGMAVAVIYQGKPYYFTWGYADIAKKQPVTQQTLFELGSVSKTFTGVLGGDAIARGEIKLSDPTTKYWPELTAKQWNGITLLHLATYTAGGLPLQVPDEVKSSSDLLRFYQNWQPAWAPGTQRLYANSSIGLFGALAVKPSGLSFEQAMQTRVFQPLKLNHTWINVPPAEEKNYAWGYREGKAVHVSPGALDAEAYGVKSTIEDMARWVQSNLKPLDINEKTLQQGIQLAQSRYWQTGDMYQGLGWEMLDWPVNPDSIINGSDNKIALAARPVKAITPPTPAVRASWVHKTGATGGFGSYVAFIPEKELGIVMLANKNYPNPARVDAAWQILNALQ
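AmpC (5.3 nM in the dispensed reagent) in 20 mM phosphate pH 7.0 with 0.01% (detergent screen) or 0.0001% Triton X-100 was preincubated with compounds for 15 min at room temperature. Nitrocefin was then added from an 800 uM solution, and hydrolysis was followed at 480 nm.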
AmpC detergent = AmpC beta-lactamase inhibition with detergent present; AmpC hydrolysis of nitrocefin, absorbance 480 nm, 0.01% Triton; Potency, µM (doses to about 114 µM), actives largely listed as inhibitors; hit rate 0.041% among 370,000; AID 485294; P00811; further: nearly all actives have a fitted effect of over 25% in size
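20 mM phosphate pH 7.0 + 0.01% (detergent screen) or 0.0001% Triton X-100; 5.3 nM AmpC reagent; cpd preinc 15 min RT; nitrocefin (800 uM stock) to start; A480 q20 s × 4 min; Activity was normalised to no-enzyme and no-compound control wells.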
Each line names hits and unclear results; the compound was inactive in the other large screens; ! = repeats disagree. Shown are actives, neighbours in structure and some others; about 3.3% of the full set was active somewhere. The call rests on the fitted dose curve; in most records, active means well fitted curve in the direction sought with a large enough effect; inconclusive means small, poorly fitted or top-dose-only effect, or another doubt; inactive means no such curve, though single readings can be large; an effect the other way counts as inactive or inconclusive.

Cc1ccc(-c2nnc(Nc3ccc(Cl)cc3)c3ccccc23)cc1S(=O)(=O)N1CCOCC1	none (no result: AmpC no deterg)
Cc1cccc(N2C(=O)/C(=C/c3ccc(CN(CCC#N)S(C)(=O)=O)o3)C(=O)NC2=S)c1	Sm TGR inh 8.9µM, AmpC detergent inconclusive
COc1ccc2c(c1)-c1nc(NC(=O)c3ccc(OC)c(Br)c3)sc1CC2	none (no result: AmpC no deterg)
CCCCC(CCC(=O)O)(C(=O)OCC)c1csc(Nc2ccc(OCC)cc2)n1 (stereo not drawn)	Sm TGR inh 50µM
CCOc1ccc(C2OC34CCCCC3C(C#N)(C#N)C2(C#N)C(=N)O4)cc1OC (stereo not drawn)	Sm TGR inh 50.1µM
O=C(NCc1cccnc1)Nc1ccc2c(c1)OCO2	none
CCn1c(SCC(=O)N/N=C/C=C/c2ccco2)nc2ccccc21	Sm TGR inh 14µM
CC[n+]1c(/C=C/Nc2ccccc2)sc2ccccc21	AmpC detergent inconclusive
O=C(OCn1ncc(Cl)c(Cl)c1=O)c1ccc(C(F)(F)F)cc1	AmpC detergent inconclusive
Cc1ccc(NC(=O)N2CCC(CN3CCC(C)CC3)CC2)cc1F	none (no result: AmpC no deterg)
O=C(O)c1[nH]c2ccccc2c1C(c1cc(Br)ccc1O)c1c(C(=O)O)[nH]c2ccccc12	none
Cn1cc(S(=O)(=O)N2CCCCCC2)cc1C(=O)N1CCN(c2cccc(C(F)(F)F)c2)CC1	none (no result: AmpC no deterg)
COc1ccc(C(=O)CCS(=O)(=O)c2ccc(C)cc2)cc1	Sm TGR inh 1µM
Cc1ccc(C(=O)N/C(=C\c2cn(C)c3ccccc23)C(=O)NCCCN2CCOCC2)cc1	none
COC(=O)c1cccc(NC(=S)Nc2ccccc2Cl)c1	Sm TGR inh 22µM
Cc1ccc2ncc(C(=O)Nc3cccc(C(F)(F)F)c3)c(=O)n2c1	none (no result: AmpC no deterg)
Nc1ccc(O)cc1C(=O)OCC(=O)C12CC3CC(CC(C3)C1)C2	AmpC no deterg 13µM
CCOc1ccccc1NC(=O)Cc1csc(COc2cccc(C)c2)n1	none (no result: AmpC no deterg)
Cc1ccc(N(C)C(=O)c2sc3nc4n(c(=O)c3c2C)CCCC4)cc1C	none (no result: AmpC no deterg)
CC(NC(=O)/C=C/c1ccco1)c1nc2ccccc2n1Cc1cccc(Cl)c1 (stereo not drawn)	Sm TGR inh 14µM
Cc1ccc(-c2cc(C(=O)N3CC(C)OC(C)C3)c3ccccc3n2)o1 (stereo not drawn)	Sm TGR inh 40µM
OCCCc1nc2n(n1)C(c1cccc(Cl)c1)C=C(c1ccccc1)N2 (stereo not drawn)	none (no result: AmpC no deterg)
COc1cc(OC)cc(C(=O)N2CC(=O)Nc3ccc(Cl)cc3C2c2ccccc2)c1 (stereo not drawn)	none (no result: AmpC no deterg)
O=C(NCc1cccc(F)c1)c1ccc(CN2CC(=O)N3CCCCC3C2=O)cc1 (stereo not drawn)	none (no result: AmpC no deterg)
CCN=c1scc(-c2ccco2)n1/N=C/c1ccc(OC)c(O)c1	Sm TGR inh inconclusive (no result: AmpC no deterg)
CN(CCc1ccccn1)C(=O)CC1C(=O)NCCN1Cc1ccc(-c2ccccc2)cc1 (stereo not drawn)	none
O=C(CC1C(=O)NCCN1Cc1ccccc1C(F)(F)F)NC1CCCC1 (stereo not drawn)	Sm TGR inh 40µM, AmpC detergent inconclusive
CCCCOc1ccc(C(O)(CCC)CCN2CCOCC2)cc1 (stereo not drawn)	Sm TGR inh 39.8µM
CCCCC1=CC2=C(c3ccco3)C(=O)C(C)(OC(=O)c3ccc(OC)cc3)C(=O)C2=CN1CC(C)C (stereo not drawn)	Sm TGR inh 14µM
COc1ccc(C)cc1N(C)C(=O)c1sc2nc3n(c(=O)c2c1C)CCCCC3	Sm TGR inh 22.4µM (no result: AmpC no deterg)
CCOc1cc(-c2ccc(OC(=O)c3ccc(Cl)cc3)c(OC)c2)cc(=O)c2c(C)oc(C)c12	none (no result: AmpC no deterg)
COc1ccccc1CNC(=O)c1c[nH]c2ccc(S(=O)(=O)Nc3cc(C)cc(C)c3)cc2c1=O	none (no result: AmpC no deterg)
CCOc1cc(C(=O)N2CC(=O)Nc3ccc(F)cc3C2c2ccccc2)cc(OCC)c1OCC (stereo not drawn)	none (no result: AmpC no deterg)
O=C(O)c1ccc(N/N=C/c2ccc(-c3ccc(Br)cc3)o2)cc1	none
CCOC(=O)c1cccc(NS(=O)(=O)c2ccc(-c3cnc(C4CC4)o3)cc2)c1	none (no result: AmpC no deterg)
Cc1cc(C)cc(NC(=S)NCc2ccc3[nH]c4c(c3c2)CCCC4)c1	AmpC no deterg 32µM
CCN1/C(=C/C(=O)c2ccco2)Sc2ccccc21	Sm TGR inh 20µM
O=C(O)c1ccc(N2C(=O)CC(N3CCN(c4cccc(C(F)(F)F)c4)CC3)C2=O)cc1 (stereo not drawn)	Sm TGR inh 89µM
CCOC(=O)c1[nH]c2ccccc2c1NC(=O)c1ccc(OC(C)C)cc1	none (no result: AmpC no deterg)
CS(=O)(=O)N(CCC#N)Cc1ccc(/C=C2\C(=O)Nc3ccccc32)o1	AmpC detergent inconclusive
COc1ccc(-c2nc3sc(CCNC(=O)C(=O)Nc4ccc(C)c(F)c4)c(C)n3n2)cc1	none (no result: AmpC no deterg)
CC(=O)c1ccc(NC(=O)C2C3C=CC(O3)C2C(=O)O)cc1 (stereo not drawn)	none
Cc1[nH]c2ccc(C(=O)O)cc2c1C	none
CCc1ccc(NC(=O)C2CCCN(S(=O)(=O)c3ccc4c(c3)oc(=O)n4C)C2)cc1 (stereo not drawn)	none (no result: AmpC no deterg)
O=S(=O)(Nc1cc(Sc2ncn[nH]2)c(O)c2ccccc12)c1ccccc1	Sm TGR inh 0.891µM
CCOC(=O)C(=CNc1cc(C)nn1-c1ccc(Cl)cc1)C(=O)OCC	none
CCCCC12CN3CC(C)(CN(C1)C3c1c(C)[nH]c(=O)[nH]c1=O)C2=O (stereo not drawn)	none (no result: AmpC no deterg)
Cc1ccc(-c2nc(CCNC(=O)C(=O)Nc3c(C)cccc3C)cs2)cc1	none (no result: AmpC no deterg)
O=C(Cc1csc(-c2ccccc2)n1)NCc1ccco1	Sm TGR inh 40µM
Cc1cc(Nc2ccc(O)cc2)n2c(nc3ccccc32)c1C#N	none
Cc1ccc(OCC(=O)OCc2cc(=O)n3nc(-c4cccs4)sc3n2)cc1C	none (no result: AmpC no deterg)
CCSc1nnnn1-c1ccccc1	none
CCc1ccc(Cn2c(CNS(=O)(=O)c3ccc(F)c(Cl)c3)nc3cccnc32)cc1	none (no result: AmpC no deterg)
Cc1ccc(C(=O)Nc2ccc3c(c2)N(C)C(=O)c2ccccc2S3)cc1	none (no result: AmpC no deterg)
COc1cc(Cl)c(C)cc1NC(=O)CSCc1nc(-c2ccc(OC)c(OC)c2)no1	none (no result: AmpC no deterg)
CCOC1(NC(=O)c2ccccc2)C(C)=CC(=O)C=C1C	Sm TGR inh 25µM
O=C(CCl)Nc1cccc2ncccc12	Sm TGR inh 44.7µM
CCOC(=O)c1sc(N(Cc2ccccc2)C(=O)CCl)nc1C	Sm TGR inh 25.1µM
O=C(NCc1cccs1)c1ccc2c(c1)N(Cc1ccccc1Cl)C(=O)c1ccccc1S2	none (no result: AmpC no deterg)
O=C(O)CSc1cc(NS(=O)(=O)c2ccc(Br)cc2)c2ccccc2c1O	Sm TGR inh 5.62µM
Cc1ccc(C)c(NC(=O)Nc2ccc3c(c2)OCO3)c1	none
Cc1ccc(S(=O)(=O)N2CCN(C(=O)COc3ccc(-c4nnco4)cc3)CC2)cc1	none
